Measured values from the OligoGym collection.

Each sequence was assayed against RYR2 (assay: pooled miR-30 sensor sort-seq; sequence = guide strand). Settings: shRNA.
Also: reference of the scale not given here.

Row | Sequence | sensor-assay potency score (higher = more potent)
1 | TTCAGTGTGAACATCATGGTGT | 0.656
2 | TATTCGAGACACATCTACCTTC | 0.298
3 | TTCATTATTATCCATCACCGAA | -1.08
4 | TAAGTTGTAATTGCGCTCCTGT | 0.62
5 | TTTAGTAGCTTCTTTGTCTTTG | 0.401
6 | TATGCTATGATTTTCTTCCAGA | -0.61
7 | TTGCAGTCCACAACCAGCCAAA | -1.35
8 | TTTTGTACTCGGTTCCACCTGA | 0.606
9 | TTTTATTGTAGAATTTTCGGAA | -0.252
10 | TAGTACATAGTGAACTGCGATG | -0.997

These sequences were tested against S100A11 in the same assay as above. Settings: shRNA.

Row | Sequence | sensor-assay potency score (higher = more potent)
11 | TATAACCATCCTTTCCAGCATA | -1.17
12 | AAGCTTAGGAACTCTGTCTTGG | 0.352
13 | AAATTCTGAGAAATCTAGCTGA | 0.4
14 | TCCAGTTTCTTCATCATGCGGT | -0.21
15 | ATCCTTTCCAGCATACTTCTGG | -0.568
16 | TAGTTCTGTATTCATGAAGCTT | -0.971
17 | AATTCTGAGAAATCTAGCTGAC | -0.15
18 | TTCTGGTTCTTTGTGAAGGCAG | -0.487
19 | AGTGTAGTTATAACCATCCTTT | -1.48
20 | ATCTAGCTGACCATCACTGTTG | -0.625
21 | TTGTGAAGGCAGCTAGTTCTGT | -0.251
